ST2 IL33 inh – inhibitors of human ST2 (IL1RL1) binding to IL-33 | inhibition, % for hits at 17 µM | AID 1259354 | AlphaLISA ST2-Fc/biotin-IL-33 interaction, 1 h | 78,000 compounds, 2.3% hits | Q01638; in the data active = inhibition above about 30%
Target sequence (Q01638 whole entry, looked up): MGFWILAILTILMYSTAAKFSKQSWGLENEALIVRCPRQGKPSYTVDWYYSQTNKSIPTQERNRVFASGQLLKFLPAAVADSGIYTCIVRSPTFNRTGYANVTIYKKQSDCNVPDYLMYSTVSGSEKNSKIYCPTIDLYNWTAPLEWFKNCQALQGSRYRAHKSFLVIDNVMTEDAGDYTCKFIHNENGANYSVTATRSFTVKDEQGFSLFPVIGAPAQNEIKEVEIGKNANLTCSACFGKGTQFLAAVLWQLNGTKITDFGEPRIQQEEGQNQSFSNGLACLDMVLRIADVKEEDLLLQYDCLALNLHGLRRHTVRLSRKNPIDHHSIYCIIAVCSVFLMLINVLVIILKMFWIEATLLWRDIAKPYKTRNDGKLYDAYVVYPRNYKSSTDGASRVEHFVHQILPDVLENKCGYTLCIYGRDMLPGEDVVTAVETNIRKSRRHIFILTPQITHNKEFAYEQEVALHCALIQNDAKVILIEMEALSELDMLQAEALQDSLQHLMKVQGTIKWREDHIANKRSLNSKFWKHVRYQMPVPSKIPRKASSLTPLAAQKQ
Starred values were filed as active, the others as inactive. Only a selection was taken, and hits are over-represented in it overall.

`COc1ccc(CN2CCN(Cc3ccccc3)CC2)c(OC)c1OC` gave ST2 IL33 inh inactive.
For COc1cccc(-c2nnnn2[C@H]2CO[C@H]3[C@@H]2OC[C@@H]3NC(=O)c2ccc(C(F)(F)F)cc2)c1 the results were ST2 IL33 inh inactive.
Screening CCN(C(=O)Cc1c(C(=O)O)n(CC)c2ccccc12)c1ccc(F)cc1 returned ST2 IL33 inh inactive.
For Cc1ccc(-c2nnc3s/c(=C\c4ccc([N+](=O)[O-])cc4)c(=O)n23)cc1 the results were ST2 IL33 inh inactive.
For Cc1nc(-c2ccc([N+](=O)[O-])cc2)cs1 the results were ST2 IL33 inh inactive.
`CCCNC(=O)C1(O)c2cc(Br)ccc2NC(=O)N1c1ccc(CC)cc1` (stereo not drawn) gave ST2 IL33 inh inactive.
Screening CCOc1ccc(N=C2S/C(=C\c3ccc(N(C)C)cc3)C(=O)N2CC)cc1 returned ST2 IL33 inh 56%*.
`O=C1C=C(Nc2cccc(C(F)(F)F)c2)C(=O)c2ccccc21` gave ST2 IL33 inh 31%*.
`N#CC1=C(N)Oc2n[nH]c(-c3ccc4c(c3)OCO4)c2C1c1ccccc1Br` (stereo not drawn) gave ST2 IL33 inh inactive.
For Cc1ccc(N=Cc2cc(Br)cc(Cl)c2O)c(O)c1 the results were ST2 IL33 inh inactive.
For Cc1ccc(S(=O)(=O)N2CC(C)OC(C)C2)c(C)c1C (stereo not drawn) the results were ST2 IL33 inh inactive.
Oc1c(C=Nc2ccc(F)cc2)[nH]c2ccc(Br)c(Cl)c12 was read as ST2 IL33 inh 30%*.
CCC(c1cccnc1)N(C)Cc1cc2c(cc1Cl)OCO2 (stereo not drawn) was read as ST2 IL33 inh inactive.
`O=C(Nc1nc(-c2ccc(Cl)cc2)cs1)c1cccs1` gave ST2 IL33 inh inactive.
For CCn1c(CCNC(=O)C(C)(C)C)nc2ccccc21 the results were ST2 IL33 inh inactive.
`O=C(/C=C/c1ccccc1)Nc1cc2ccccc2oc1=O` gave ST2 IL33 inh inactive.
NC(=O)c1ccccc1NC(=O)c1cccc(I)c1 was read as ST2 IL33 inh inactive.
COCCNC(=O)CN1C(=O)CC(C)(C)Sc2ccccc21 was read as ST2 IL33 inh inactive.
Screening Cc1ccc(Cl)cc1NC(=O)CN1CCN(Cc2ccccc2F)S1(=O)=O returned ST2 IL33 inh 97%*.
For N#C/C(=C\c1ccc(Br)o1)c1nc(-c2ccc(Cl)cc2)cs1 the results were ST2 IL33 inh 31%*.
Screening CCCCc1nc2cc(C(=O)N[C@@H](Cc3ccccc3)C(=O)OC)ccc2o1 returned ST2 IL33 inh inactive.
Screening Cc1ccn2c(NC3CCCC3)c(-c3ccccn3)nc2c1 returned ST2 IL33 inh 38%*.
`O=C1NC(=Nc2ccccc2Cl)S/C1=C/c1cc2c(cc1Cl)OCO2` gave ST2 IL33 inh 31%*.
COC(=O)c1c[nH]n2c(=O)c(Cc3ccccc3F)c(C)nc12 was read as ST2 IL33 inh inactive.
Screening FC(F)(F)c1cc(-c2ccc(Cl)cc2)nc(-n2cccn2)n1 returned ST2 IL33 inh inactive.
Screening COc1ccc(N2C(=O)C3C4C=CC(C4)C3C2=O)cc1OC (stereo not drawn) returned ST2 IL33 inh inactive.
`CN(CCc1ccccn1)[C@H]1[C@@H]2OC[C@@H](O2)[C@@H](NC(=O)Nc2ccccc2)[C@@H]1O` gave ST2 IL33 inh inactive.
Screening O=[N+]([O-])c1ccc2nc(/C=C/c3ccco3)[nH]c2c1 returned ST2 IL33 inh 32%*.
`COc1cc([N+](=O)[O-])ccc1NC(=O)c1c(C)nn(-c2ccccc2)c1Cl` gave ST2 IL33 inh inactive.
`CC1CC(C)CN(S(=O)(=O)c2ccc3c(c2)c(=O)n(C)c(=O)n3C)C1` (stereo not drawn) gave ST2 IL33 inh inactive.
Screening O=C(Cc1ccc(F)cc1)Nc1c(C(=O)Nc2ccccc2F)oc2ccccc12 returned ST2 IL33 inh inactive.
For Cn1c(CN2C[C@H](O)C[C@H]2c2nc(-c3ccccc3)no2)nc2ccccc21 the results were ST2 IL33 inh inactive.
Screening CCn1nc(C)c(NC(=O)CNCc2ccc(OC)c(F)c2F)c1C returned ST2 IL33 inh inactive.
Cc1nc2ccccc2c2c1C(=O)N(c1cccnc1Cl)C2=O was read as ST2 IL33 inh inactive.
For Cc1cc(C)cc(OCC(=O)Nc2ncc(S(=O)(=O)c3ccc([N+](=O)[O-])cc3)s2)c1 the results were ST2 IL33 inh inactive.
For O=c1c2ccccc2nc(/C=C/c2ccc3c(c2)OCO3)n1-c1ccc([N+](=O)[O-])cc1 the results were ST2 IL33 inh inactive.
CC1(C)CC(=O)C2=C(C1)Nc1cc(C(=O)c3ccccc3)ccc1NC2c1cccnc1 (stereo not drawn) was read as ST2 IL33 inh 33%*.
CCN1CCCC1CN(CC1CCN(CCOC)CC1)C(=O)C1=NNC(=O)CC1 (stereo not drawn) was read as ST2 IL33 inh inactive.
`O=C(CC[C@@H]1CNC(=O)[C@@H]2C[C@H](NC(=O)Nc3ccc(F)cc3F)CN12)NCc1ccc(F)cc1` gave ST2 IL33 inh 71%*.
Cc1ccc(OC(C)c2nc(-c3nonc3N)no2)cc1C (stereo not drawn) was read as ST2 IL33 inh inactive.
Cc1ccccc1NS(=O)(=O)c1c(C)n[nH]c1C was read as ST2 IL33 inh inactive.
Screening CCOC1=CC(c2ccc(F)cc2)Oc2ccccc21 (stereo not drawn) returned ST2 IL33 inh inactive.
Screening Ic1ccc(-c2csc(Nc3ccc4c(c3)OCO4)n2)cc1 returned ST2 IL33 inh inactive.
Screening COc1ccc(C2C(C#N)=C(N)Oc3n[nH]c(-c4ccc(F)cc4)c32)cc1OC (stereo not drawn) returned ST2 IL33 inh 31%*.
For O=c1/c(=C/c2ccncc2)sc2n1CN(c1ccc3c(c1)OCO3)CN=2 the results were ST2 IL33 inh inactive.
Cc1cccc2[nH]c(CNC(=O)[C@@H](N)Cc3c[nH]c4ccccc34)nc12 was read as ST2 IL33 inh inactive.
Screening Cc1nc2c(ccc3nc(NC(=O)c4ccc5c(c4)OCCO5)sc32)s1 returned ST2 IL33 inh inactive.
Screening Oc1ccccc1C=Nc1ccccc1-c1nnc2n1CCCCC2 returned ST2 IL33 inh inactive.
`COc1ccc2nc(NC(=O)C(F)F)sc2c1` gave ST2 IL33 inh inactive.
`Oc1oc(-c2ccc(Cl)cc2)nc1C=Nc1ccccc1Cl` gave ST2 IL33 inh inactive.
Screening Cc1cc(C)n2nc(C)c(C(=O)N3CCC4(CN(C)C(=O)O4)C3)c2n1 (stereo not drawn) returned ST2 IL33 inh inactive.
O=C(Nc1ccc([N+](=O)[O-])cc1)c1cc(I)ccc1Cl was read as ST2 IL33 inh inactive.
`CCCN(Cc1nccn1C)C(=O)c1cnc(CC)nc1` gave ST2 IL33 inh inactive.
Screening COc1ccc(C(=O)N2CCN=C2SC)c(OC)c1 returned ST2 IL33 inh inactive.
For Cc1nnc(Nc2cccc(C(F)(F)F)c2)[nH]c1=O the results were ST2 IL33 inh inactive.
Cc1cccc(C)c1NC(=O)C1CCCCC1C(=O)O (stereo not drawn) was read as ST2 IL33 inh inactive.
CCc1cn[nH]c1C1CCN(C(=O)c2cccc(O)c2C)CC1 was read as ST2 IL33 inh inactive.
Cc1ccc(Nc2cc(C)nc(Nc3ccc(NC(=O)CC4CCCC4)cc3)n2)cc1 was read as ST2 IL33 inh 31%*.
O=C(CC1(O)C(=O)N(Cc2ccccc2Cl)c2ccccc21)c1ccc(F)cc1 (stereo not drawn) was read as ST2 IL33 inh inactive.
For Cc1ccc(-n2c(CN3CCN(S(=O)(=O)c4cc(F)cc(F)c4)CC3)nc3cccnc32)cc1 the results were ST2 IL33 inh inactive.
Cc1[nH]c(-c2ccccc2)nc1C(=O)N1CCCC2(CC1)CN(C)C(=O)O2 (stereo not drawn) was read as ST2 IL33 inh inactive.

Assay outcomes as filed in PubChem.
